PREPL inh: inhibitors of human prolyl oligopeptidase-like enzyme PREPL. inhibition, % at 5.96 µM. actives 0.68% (n = 320,000). Q4J6C6. recombinant PREPL, fluorescence polarization activity-based probe; in the data active means inhibition above about 43%;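 further: 0% = enzyme with DMSO and 100% = wells lacking enzyme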
GSTO1 inh: counter-screen for RBBP9 inhibitors: inhibitors of human GSTO1; P78417; recombinant GSTO1, activity-based probe fluorescence polarization; inhibition, % at 5.96 µM; actives 1.1% (n = 300,000);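 active means inhibition above the campaign mean inhibition plus 3 SD, cut at about 35% in these data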;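 further: 0% = GSTO1-1 with DMSO and 100% = wells lacking GSTO1-1 enzyme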
Target sequence (P78417 whole entry, looked up): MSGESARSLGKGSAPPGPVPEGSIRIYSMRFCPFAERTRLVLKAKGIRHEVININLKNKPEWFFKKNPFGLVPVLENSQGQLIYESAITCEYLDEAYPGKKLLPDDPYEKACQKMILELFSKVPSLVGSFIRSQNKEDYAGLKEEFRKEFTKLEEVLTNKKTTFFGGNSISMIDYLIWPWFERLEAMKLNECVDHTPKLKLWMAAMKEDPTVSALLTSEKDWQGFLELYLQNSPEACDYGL
LYPLA2 inh: LYPLA2 (human) inhibition in PME1 counter-screen | O95372 | recombinant LYPLA2, FP-Rh probe fluorescence polarization | inhibition, % at 5.9 µM | actives 0.38% (n = 320,000);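 active means inhibition above the screen-wide mean plus 3 SD, limit set per campaign, cut at about 26% in these data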;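 further: 0% = LYPLA2 with DMSO and 100% = wells lacking LYPLA2 enzyme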
Target sequence (O95372 whole entry, looked up): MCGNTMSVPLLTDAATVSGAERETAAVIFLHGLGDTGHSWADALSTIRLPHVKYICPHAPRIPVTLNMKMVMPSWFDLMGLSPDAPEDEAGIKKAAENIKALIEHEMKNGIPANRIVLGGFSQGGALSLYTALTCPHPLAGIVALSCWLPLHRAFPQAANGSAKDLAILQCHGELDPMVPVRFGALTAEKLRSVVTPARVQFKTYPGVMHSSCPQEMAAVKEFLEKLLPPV
Fam108B inh: blocks mouse Fam108B hydrolase in RBBP9 counter-screen | inhibition, % at 9.51 µM | actives 0.33% (n = 300,000) | recombinant Fam108B, FP-Rh probe fluorescence polarization;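 active means inhibition above the screen mean inhibition plus 3 SD, computed separately per campaign, cut at about 18% in these data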;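 further: inhibitors lower polarization as less probe binds the enzyme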
PME-1 inh: blocks human protein phosphatase methylesterase 1 | inhibition, % at 5.9 µM | recombinant PME-1, FP-Rh probe fluorescence polarization | actives 0.53% (n = 320,000) | AID 2130 | Q9Y570;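 active means inhibition above the campaign mean of all compounds plus 3 SD, cut at about 26% in these data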;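 further: competitive labeling of PME-1 active site by serine hydrolase directed probe; 0% = PME-1 with DMSO and 100% = wells lacking PME-1 enzyme; inhibitors block probe labeling so polarization falls and inhibition rises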
LYPLA1 counter: counter-screen for PME1 inhibitors: inhibitors of human LYPLA1; actives 0.16% (n = 320,000); inhibition, % at 5.9 µM; AID 2174; O75608; recombinant LYPLA1, FP-Rh probe fluorescence polarization;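 active means inhibition above the mean of all tested compounds plus 3 SD, set per campaign, cut at about 14% in these data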;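 further: inhibitors block serine hydrolase probe labeling of LYPLA1 so polarization falls; 0% = enzyme with DMSO and 100% = wells lacking LYPLA1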
* = called active by the depositor; . = no result given; ! = a repeat was not active. Compounds with a hit are over-represented: about 1.9% of the library has one in this group of screens.

SMILES | PREPL inh | GSTO1 inh | LYPLA2 inh | Fam108B inh | PME-1 inh | LYPLA1 counter
CN(Cc1ccco1)C(=O)c1ccc(OC2CCN(Cc3ccccn3)CC2)cc1 | 3 | 1 | 6 | 1 | -6 | 3
O=C(c1ccc(OC2CCN(Cc3ccccn3)CC2)cc1)N1CCC[C@H]1CO | 13 | 15 | 5 | 1 | 6 | -1
COc1ccc(-c2cc(-c3c(O)c(OC)c4occc4c3OC)[nH]n2)cc1 | 28 | -4 | 11 | 11 | 33* | -5
COc1ccc(Cl)cc1NC(=O)CN(C)C(=O)c1cc2ccccc2cc1O | 3 | 2 | -5 | -2 | 4 | -4
O=C(COC(=O)c1cnccn1)Nc1cccc(F)c1 | 16 | . | . | . | . | .
COc1cccc(C(=O)NCCS(=O)(=O)NCc2ccc(Cl)cc2)c1 | -7 | 1 | -1 | -1 | -2 | -1
CC(=O)Nc1nnc(SCc2cc(=O)c(OC(=O)c3ccccc3)co2)s1 | 7 | 14 | -1 | 3 | 1 | -1
CCOC(=O)Cc1nnc(NC(=O)CSc2nnc3c4ccccc4n(C)c3n2)s1 | 3 | 35* | -12 | -8 | -5 | -6
CC(CCC(C)C(C)(C)C)[C@@H]1CC[C@H]2C3C[C@H](OS(O)(=S)=S)[C@H]4C[C@H](OS(O)(=S)=S)[C@@H](OS(O)(=S)=S)C[C@]4(C)[C@H]3CC[C@]12C (stereo not given in full) (tested in a mixture with another compound) | 46*! | . | . | . | . | .
COc1cccc(COc2nc3c(c(=O)n(C)c(=O)n3C)n2C)c1 | 1 | 36* | 4 | -1 | -6 | 0
CCCC(=O)Nc1c2c(nn1-c1ccc([N+](=O)[O-])cc1)CS(=O)(=O)C2 | 9 | -3 | 3 | -5 | 3 | 0
CC1(C)CC2(CC(c3ccccc3F)c3ccc(O)c(O)c3O2)NC(=S)N1 (stereo not given) | 18 | 44* | 0 | 1 | 0 | -5
O=C(NCC(c1ccco1)N1CCCCC1)c1cccc(NS(=O)(=O)c2ccc(Br)cc2)c1 (stereo not given) | -73 | -10 | -5 | -8 | -2 | -7
CC(=O)N1CCN(c2ccccc2NC(=O)COc2ccc(Cl)cc2Cl)CC1 | 15 | -8 | -1 | 6 | 6 | 1
COC(=O)c1ccc2c(=O)[nH]c(COC(=O)c3[nH]c(C)c(C(C)=O)c3C)nc2c1 | -6 | . | . | . | . | .
O=C(CN1C(=O)S/C(=C\c2ccccc2)C1=O)NNC(=O)c1ccccc1O | 22 | 3 | 0 | 3 | 3 | -3
Cc1cc(-c2nnc(SCC(=O)Nc3nc(-c4ccc(Cl)cc4)cs3)o2)no1 | -13 | 26 | -16 | -7 | 28* | -9
COc1cccc(NC(=O)CCC2CCN(C(=O)c3sccc3C)CC2)c1 | 6 | 5 | 5 | -5 | 2 | 0
COc1cc(/C=C2\C(=O)N(CCC#N)N=C2C)ccc1OCC(=O)Nc1ccccc1 | 1 | 47* | -3 | -5 | 0 | -1
COc1ccc(C(=O)Oc2cccc(/C=N/NC(N)=S)c2)cc1 | 45* | -2 | 23 | -1 | 3 | 4
NS(=O)(=O)c1ccc(NC(=O)COC(=O)CCCN2C(=O)c3cccc4cccc(c34)C2=O)cc1 | 9 | . | . | . | . | .
COc1cccc(-c2nc3ccc(C(=O)N4CCCC(O)C4)cc3o2)c1 (stereo not given) | 11 | -1 | 0 | -3 | 5 | 4
CCN(CC(=O)Nc1ccc(NC(C)=O)cc1)C(=O)C1(c2ccccc2)CC1 | -7 | . | -1 | . | 0 | -5
O=C(O)C1OC(Oc2cc3oc(-c4ccccc4)cc(=O)c3c(O)c2O)C(O)C(O)C1O (stereo not given) | 2 | 37* | 5 | 2 | -3 | 2
COc1ccc(C2=NN(c3ccccc3)C(=O)/C2=C\c2ccc(O)c(OC)c2)cc1 | -3 | 54* | -2 | 4 | 8 | 0
O=C(O/N=C1\CCS(=O)(=O)c2sccc21)C1CC1 | 5 | -7 | 5 | 1 | 10 | 4
CC1(OC(=O)C2CCCC2)C(=O)C=C2C=C(c3ccsc3)N(c3ccccc3)C=C2C1=O (stereo not given) | 23 | 23 | 2 | 0 | 5 | 1
Cc1cc(C(=O)N/N=C/c2cccc([N+](=O)[O-])c2)c(C)n1-c1ccccc1 | 17 | -5 | 6 | 4 | 29* | 2
O=c1c2ccccc2ncn1Cc1cccc2ccccc12 | -5 | 6 | 13 | -2 | 0 | -1
O=C(O)c1cc(-c2ccc(/C=c3\sc4nc5ccc(Br)cc5n4c3=O)o2)ccc1Cl | 3 | 41* | 3 | 0 | 15 | 7

High-throughput results (PubChem)
